# Test results published in PubChem BioAssay (EPA / NIEHS).
# Inconclusive results are not listed. Active and inactive are the calls of the source. How the source made its calls: active means hit-call score of the fitted dose curve at least 0.9, where 1 is the maximum; inconclusive means response in the unintended direction; inactive means score below 0.9.
# Assays:
# [1] = molecular target: Estrogen receptor (Homo sapiens) (UniProt P03372); assay: OT_ER_ERaERa_1440: Odyssey Thera (OT) 24-hour HEK293T Protein-Complementation Assay for Estrogen Receptor-alpha/-alpha Homodimer (AID 2283349);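 further: hits raise fluorescence above DMSO for agonists and antagonists alike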
# Method in brief: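 Stably transfected HEK293T; ERα LBD homodimer PCA. 24 h dosing, fluorescence intensity read, gain-of-signal vs DMSO.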
# [2] = molecular target: Estrogen receptor (Homo sapiens) (UniProt P03372); assay: OT_ER_ERaERa_0480: Odyssey Thera (OT) 8-hour HEK293T Protein-Complementation Assay for Estrogen Receptor-alpha/-alpha Homodimer (AID 2283351);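 further: rise in fluorescence from reassembled reporter fragments on ERα LBD homodimer in nucleus or whole cell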
# Method in brief: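 HEK293T cells stably expressing a PCA pair of ER alpha LBD (residues 310-547) were dosed for 8 hours. The gain in fluorescence intensity, nuclear for agonists and whole-cell for antagonists, was measured by laser scanning cytometry against DMSO vehicle.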
# [3] = molecular target: Estrogen receptor (Homo sapiens) + Estrogen receptor beta (Homo sapiens) (UniProt P03372+Q92731); assay: OT_ER_ERaERb_0480: Odyssey Thera (OT) 8-hour HEK293T Protein-Complementation Assay for Estrogen Receptor-alpha/-beta Heterodimer (AID 2283352)
# Method in brief: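 HEK293T cells expressing ER-alpha/ER-beta LBD fusions to complementary reporter fragments were dosed with compound for 8 hours. Heterodimer formation was read as increased nuclear (agonist) or nuclear plus cytoplasmic (antagonist) mean fluorescence intensity versus DMSO vehicle.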
# [4] = molecular target: Estrogen receptor (Homo sapiens) (UniProt P03372); assay: NVS_NR_hER: NovaScreen (NVS) Nuclear Receptor Binding Assay for human Estrogen Receptor (ER) (AID 2283348)
# Method in brief: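 Radiodetection of ligand displacement in a lysate-based, cell-free format using MCF7 extracts, read at 18 hours. Duplicate 25 uM primary testing, then concentration series for actives.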
# [5] = molecular target: bovine Estrogen Receptor (ER), ESR1 (gene 407238) (UniProt P49884); assay: NVS_NR_bER: NovaScreen (NVS) Nuclear Receptor Binding Assay for bovine Estrogen Receptor (ER) (AID 2283345);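 further: actives lower the bound radioligand count which means they displace the ER ligand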
# Method in brief: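 Cell-free radioligand binding with receptor from bovine uterine membranes, read by scintillation counting 18 h after dosing. Loss of specific binding was scored against DMSO; primary screen at 25 uM in duplicate, actives then run as concentration series.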
# [6] = molecular target: chimpanzee Androgen Receptor (AR), AR (gene 747460) (UniProt O97775); assay: NVS_NR_cAR: NovaScreen (NVS) Nuclear Receptor Binding Assay for chimpanzee Androgen Receptor (AR) (AID 2283346);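 further: radioligand displacement from AR measured by scintillation counting in a cell-free assay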
# Method in brief: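 Cell-free radioligand displacement using receptor protein extracted from Sf9/Sf21 cells; bound radioligand measured by scintillation counting 72 hours after chemical dosing. Loss of signal versus DMSO baseline indicates binding; primary screen single-concentration in duplicate at 25 uM, actives followed in concentration series.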
# [7] = molecular target: Androgen Receptor/SRC-1 Co-activator, AR (gene 367) (UniProt P10275); assay: OT_AR_ARSRC1_0960: Odyssey Thera (OT) 16-hour HEK293T Protein-Complementation Assay for Androgen Receptor/SRC-1 Co-activator (AID 2283353);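 further: actives raise the signal above DMSO so potency reflects increased AR and SRC-1 complex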
# Method in brief: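 Endpoint is gain-of-signal N/C fluorescence ratio in the 488 nm channel versus DMSO, from at least 400 cells per image, measured 16 h post-dosing. Cells: HEK293T stably carrying split-Venus AR/SRC-1 complementation constructs.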
# Sequence of Androgen Receptor/SRC-1 Co-activator, AR (gene 367) (P10275 whole entry, looked up): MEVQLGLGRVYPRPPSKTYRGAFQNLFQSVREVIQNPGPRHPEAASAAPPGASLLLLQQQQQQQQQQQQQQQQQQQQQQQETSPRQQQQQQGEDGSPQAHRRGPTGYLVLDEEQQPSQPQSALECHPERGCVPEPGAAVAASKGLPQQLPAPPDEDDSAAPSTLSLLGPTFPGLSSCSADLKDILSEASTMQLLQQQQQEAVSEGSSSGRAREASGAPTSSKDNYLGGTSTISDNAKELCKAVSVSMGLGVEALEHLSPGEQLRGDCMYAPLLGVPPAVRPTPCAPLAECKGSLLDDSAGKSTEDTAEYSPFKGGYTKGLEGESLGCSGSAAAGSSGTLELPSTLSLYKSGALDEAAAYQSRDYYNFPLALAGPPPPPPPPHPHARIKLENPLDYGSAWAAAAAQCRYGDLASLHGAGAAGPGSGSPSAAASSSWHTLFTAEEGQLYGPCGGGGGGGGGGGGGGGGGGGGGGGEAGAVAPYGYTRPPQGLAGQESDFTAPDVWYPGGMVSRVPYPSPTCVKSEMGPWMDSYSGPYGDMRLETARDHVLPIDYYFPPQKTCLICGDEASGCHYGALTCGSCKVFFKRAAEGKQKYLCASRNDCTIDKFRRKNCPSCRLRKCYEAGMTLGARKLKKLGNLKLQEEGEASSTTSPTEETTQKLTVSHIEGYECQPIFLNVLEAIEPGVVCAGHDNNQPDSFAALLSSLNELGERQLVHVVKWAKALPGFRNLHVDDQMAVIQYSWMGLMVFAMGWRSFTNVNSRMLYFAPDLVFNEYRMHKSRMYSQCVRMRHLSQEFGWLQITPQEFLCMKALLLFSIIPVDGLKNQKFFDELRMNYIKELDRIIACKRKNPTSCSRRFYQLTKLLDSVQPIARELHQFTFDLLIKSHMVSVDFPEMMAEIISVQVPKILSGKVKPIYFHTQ
# Sequence of Estrogen receptor (Homo sapiens) (P03372 whole entry, looked up, the tested form may be a part): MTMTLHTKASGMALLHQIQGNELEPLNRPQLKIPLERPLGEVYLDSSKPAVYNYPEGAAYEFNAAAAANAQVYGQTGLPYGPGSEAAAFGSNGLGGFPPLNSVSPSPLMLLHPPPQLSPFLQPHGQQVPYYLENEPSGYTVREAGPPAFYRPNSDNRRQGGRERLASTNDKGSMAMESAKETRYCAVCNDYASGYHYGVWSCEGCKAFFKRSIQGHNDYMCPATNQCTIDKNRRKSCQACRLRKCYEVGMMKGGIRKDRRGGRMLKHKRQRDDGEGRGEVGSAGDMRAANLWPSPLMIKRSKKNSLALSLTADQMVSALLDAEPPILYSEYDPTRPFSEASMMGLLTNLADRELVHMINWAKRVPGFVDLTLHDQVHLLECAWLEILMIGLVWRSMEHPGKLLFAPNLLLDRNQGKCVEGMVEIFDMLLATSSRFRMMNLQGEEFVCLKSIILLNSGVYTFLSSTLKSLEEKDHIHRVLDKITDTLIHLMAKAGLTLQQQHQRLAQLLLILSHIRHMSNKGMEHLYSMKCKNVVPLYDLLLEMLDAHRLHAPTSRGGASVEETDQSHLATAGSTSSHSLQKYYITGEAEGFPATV
# Sequence of Estrogen receptor (Homo sapiens) + Estrogen receptor beta (Homo sapiens) (P03372 whole entry, looked up, the tested form may be a part): as above
# Sequence of Estrogen receptor (Homo sapiens) + Estrogen receptor beta (Homo sapiens) (Q92731 whole entry, looked up, the tested form may be a part): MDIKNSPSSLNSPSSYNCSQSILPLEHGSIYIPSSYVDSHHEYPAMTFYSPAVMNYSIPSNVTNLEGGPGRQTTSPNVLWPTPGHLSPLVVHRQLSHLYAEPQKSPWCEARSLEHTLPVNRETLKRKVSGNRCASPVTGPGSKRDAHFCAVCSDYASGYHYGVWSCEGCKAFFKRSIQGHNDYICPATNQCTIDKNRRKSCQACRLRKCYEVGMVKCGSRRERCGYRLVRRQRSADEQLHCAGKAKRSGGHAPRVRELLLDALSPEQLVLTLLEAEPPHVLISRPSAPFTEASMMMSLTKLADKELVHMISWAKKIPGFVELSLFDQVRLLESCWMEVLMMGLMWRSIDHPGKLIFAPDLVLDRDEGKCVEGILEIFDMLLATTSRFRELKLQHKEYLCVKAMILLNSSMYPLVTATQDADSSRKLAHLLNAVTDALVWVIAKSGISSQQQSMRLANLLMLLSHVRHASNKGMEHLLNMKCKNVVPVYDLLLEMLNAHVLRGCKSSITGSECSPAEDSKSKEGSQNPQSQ
# Sequence of chimpanzee Androgen Receptor (AR), AR (gene 747460) (O97775 whole entry, looked up): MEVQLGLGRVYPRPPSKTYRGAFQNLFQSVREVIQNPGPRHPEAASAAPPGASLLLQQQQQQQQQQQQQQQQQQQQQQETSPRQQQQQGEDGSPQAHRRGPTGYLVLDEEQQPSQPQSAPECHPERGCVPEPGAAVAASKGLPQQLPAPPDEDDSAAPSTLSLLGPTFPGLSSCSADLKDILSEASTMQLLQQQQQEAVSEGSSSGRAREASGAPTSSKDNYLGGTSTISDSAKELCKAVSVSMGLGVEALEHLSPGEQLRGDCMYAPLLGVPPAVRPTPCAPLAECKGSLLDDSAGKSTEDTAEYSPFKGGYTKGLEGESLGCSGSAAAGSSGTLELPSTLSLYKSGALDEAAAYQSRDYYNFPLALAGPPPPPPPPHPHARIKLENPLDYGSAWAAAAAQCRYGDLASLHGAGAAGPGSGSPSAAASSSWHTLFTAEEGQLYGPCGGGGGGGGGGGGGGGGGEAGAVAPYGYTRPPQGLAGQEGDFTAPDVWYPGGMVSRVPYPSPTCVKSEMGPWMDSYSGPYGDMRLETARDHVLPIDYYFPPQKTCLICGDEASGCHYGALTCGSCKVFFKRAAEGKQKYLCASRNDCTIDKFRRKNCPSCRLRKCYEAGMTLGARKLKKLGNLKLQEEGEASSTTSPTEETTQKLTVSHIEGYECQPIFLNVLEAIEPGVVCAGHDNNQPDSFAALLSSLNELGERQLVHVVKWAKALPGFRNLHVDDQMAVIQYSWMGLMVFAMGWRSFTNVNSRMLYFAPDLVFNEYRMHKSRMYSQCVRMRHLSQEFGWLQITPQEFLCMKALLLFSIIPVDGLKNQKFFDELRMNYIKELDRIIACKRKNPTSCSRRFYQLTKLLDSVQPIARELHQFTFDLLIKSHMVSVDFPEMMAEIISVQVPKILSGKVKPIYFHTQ
# Sequence of bovine Estrogen Receptor (ER), ESR1 (gene 407238) (P49884 whole entry, looked up): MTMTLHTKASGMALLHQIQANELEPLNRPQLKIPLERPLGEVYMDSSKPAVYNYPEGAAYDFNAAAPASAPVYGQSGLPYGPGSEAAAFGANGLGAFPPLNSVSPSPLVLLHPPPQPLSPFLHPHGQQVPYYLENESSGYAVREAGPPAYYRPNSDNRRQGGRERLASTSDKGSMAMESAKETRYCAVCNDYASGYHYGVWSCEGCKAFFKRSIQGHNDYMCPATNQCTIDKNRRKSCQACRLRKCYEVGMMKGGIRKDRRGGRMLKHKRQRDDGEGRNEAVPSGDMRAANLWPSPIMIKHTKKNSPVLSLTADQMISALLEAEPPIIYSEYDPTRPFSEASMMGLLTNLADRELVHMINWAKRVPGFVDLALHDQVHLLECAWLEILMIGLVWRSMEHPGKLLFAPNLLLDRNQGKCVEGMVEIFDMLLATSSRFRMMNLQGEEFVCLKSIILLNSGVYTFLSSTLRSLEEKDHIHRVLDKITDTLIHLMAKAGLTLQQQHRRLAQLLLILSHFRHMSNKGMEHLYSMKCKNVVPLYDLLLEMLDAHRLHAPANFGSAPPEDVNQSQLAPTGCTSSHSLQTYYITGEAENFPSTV
compound,measurement,setting,value
CCCCCCC1(C)CCC(=O)O1 (configuration not stated),outcome,[1],inactive
same,outcome,[2],inactive
CCCCCCCC[N+](C)(CCCCCCCC)CCCCCCCC,outcome,[1],inactive
same,outcome,[2],inactive
same,outcome,[3],inactive
CC1=CC[C@H]2C[C@@H]1C2(C)C,outcome,[1],inactive
same,outcome,[2],inactive
same,outcome,[3],inactive
CC(C)c1ccc2c(c1)CC[C@H]1[C@](C)(CN)CCC[C@]21C,outcome,[4],inactive
O=C(OCC1CCC2OC2C1)C1CCC2OC2C1 (configuration not stated),outcome,[5],inactive
same,outcome,[1],inactive
same,AC50,[2],12.1 µM (active)
CCCOC(=O)CCCCC(=O)OCCC,outcome,[6],inactive
CCCc1ccc(OC)cc1,outcome,[1],inactive
same,outcome,[2],inactive
same,outcome,[3],inactive
same,outcome,[7],inactive
CNC(=S)NN,outcome,[1],inactive
same,outcome,[2],inactive
same,outcome,[3],inactive
C=C[Si](C)(C)O[Si](C)(C)C=C,outcome,[1],inactive
same,outcome,[2],inactive
C1=Cc2ccccc2C1,outcome,[1],inactive
same,outcome,[2],inactive
C1CN(SSN2CCOCC2)CCO1,outcome,[1],inactive
same,outcome,[2],inactive
Cc1cc(C)c(C(=O)O)c(C)c1,outcome,[1],inactive
same,outcome,[2],inactive
same,outcome,[3],inactive
CCOC(=O)CC,outcome,[1],inactive
C=CC(=O)NC(C)(C)CS(=O)(=O)O,outcome,[1],inactive
same,outcome,[2],inactive
same,outcome,[3],inactive
CC(C)=CCC[C@H](C)CCO,outcome,[1],inactive
same,outcome,[2],inactive
same,outcome,[3],inactive
same,outcome,[7],inactive
CC1=NN(c2cc(S(=O)(=O)O)ccc2Cl)C(=O)C1N=Nc1ccccc1 (configuration not stated),outcome,[1],inactive
same,outcome,[2],inactive
same,outcome,[3],inactive
Nc1ccc2cc3ccccc3cc2c1,outcome,[4],inactive
O=C(O)c1ccccc1Nc1cccc(C(F)(F)F)c1,outcome,[4],inactive
CC(C)(C)C(=O)CCc1ccc(Cl)cc1,outcome,[4],inactive
O=C1C(N(CO)C(=O)NCO)N(CO)C(=O)N1CO (configuration not stated),outcome,[1],inactive
same,outcome,[2],inactive
O=C(O)CCCC[C@@H]1SC[C@@H]2NC(=O)N[C@@H]21,outcome,[4],inactive
same,outcome,[1],inactive
same,outcome,[2],inactive
same,outcome,[3],inactive
Cn1c([N+](=O)[O-])cnc1COC(N)=O,outcome,[1],inactive
same,outcome,[2],inactive
same,outcome,[3],inactive
O=C1CCCC1,outcome,[1],inactive
same,outcome,[2],inactive
same,outcome,[3],inactive
CC(C)(C)c1ccc(OC(=O)c2ccccc2O)cc1,AC50,[1],14.5 µM (active)
same,outcome,[2],inactive
same,AC50,[3],58.9 µM (active)
Cc1ccc(C(C)(C)C)cc1,outcome,[1],inactive
same,outcome,[2],inactive
CC(C)(C)c1ccc(-c2ccc(C(C)(C)C)cc2)cc1,outcome,[1],inactive
same,outcome,[2],inactive
same,outcome,[3],inactive
same,AC50,[7],77.8 µM (active)
CCCCCCCOC(=O)CCC,outcome,[1],inactive
same,outcome,[2],inactive
same,outcome,[3],inactive
O=C(C(Cl)Cl)N1CCOC12CCCCC2,outcome,[1],inactive
same,outcome,[2],inactive
O=C(C=Cc1ccccc1)OCc1ccccc1,outcome,[1],inactive
same,outcome,[2],inactive
same,outcome,[3],inactive
COc1cc(NC(=O)CC(C)=O)c(OC)cc1Cl,outcome,[4],inactive
CC(C)c1ccc2cc(C(C)C)ccc2c1,outcome,[1],inactive
same,outcome,[2],inactive
same,outcome,[3],inactive
same,outcome,[7],inactive
O=C(O)CCCCCCCCCC(=O)O,outcome,[4],inactive
CC(=O)NS(=O)(=O)c1ccc(N)cc1,outcome,[4],inactive
O=C(c1ccccc1)C1CCC1,outcome,[1],inactive
same,outcome,[2],inactive
same,outcome,[3],inactive
CCCCC(CC)CCC(CC(C)C)OS(=O)(=O)O (configuration not stated),outcome,[1],inactive
same,outcome,[2],inactive
same,outcome,[3],inactive
CCCCCCCCO[C@@H]1O[C@H](CO)[C@@H](O)[C@H](O)[C@H]1O,outcome,[1],inactive
same,outcome,[2],inactive
